Source: PubChem
ADAM17 inh: ADAM17 inhibitors, primary screen, biochemical, QFRET; recombinant ADAM17, EDANS/DABCYL FRET peptide cleavage; inhibition, % at 6.95 µM; 370,000 compounds, 0.83% hits; AID 720648, 2013;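 active = inhibition above the mean of compounds lying between control limits plus 3 SD, set per campaign, cut at about 8.5% in these data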;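 note: 0% = DMSO-only wells as the low control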
KLK7 zymogen act: proKLK7 zymogen activators, primary screen, biochemical, fluorescence intensity; Kallikrein-7 (Homo sapiens), P49862; purified proKLK7, EDANS-DABCYL substrate fluorescence; 100% is mature enzyme control, 0% vehicle; activation, % at 7 µM; 370,000 compounds, 0.9% hits; AID 652039, 2013;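 active = activation above the mean of all tested compounds plus 3 SD, computed per campaign excluding outliers beyond control limits, cut at about 13% in these data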
Target sequence (P49862 whole entry, looked up): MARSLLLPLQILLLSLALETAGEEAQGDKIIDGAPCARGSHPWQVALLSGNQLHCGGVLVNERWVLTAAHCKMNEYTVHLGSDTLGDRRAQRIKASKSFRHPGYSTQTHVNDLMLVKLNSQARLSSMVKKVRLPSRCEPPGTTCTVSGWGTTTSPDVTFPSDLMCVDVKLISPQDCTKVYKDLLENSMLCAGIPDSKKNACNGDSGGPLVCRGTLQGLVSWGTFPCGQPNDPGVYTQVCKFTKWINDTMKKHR
Ecoli rRNA inh: reduced GFP signal of wild-type E. coli, primary screen, bacterial rRNA inhibitor project, GFP/RFP fluorescence, OD600, single point; E. coli WT GFP vs humanized-ribosome RFP mutants, 24 h; active compounds read low; DMSO median 0, no signal -100; GFP signal change (wild-type ribosome), % (no concentration beside the values); 350,000 compounds, 1.6% hits;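 active = significant combined selectivity score with lowered wild-type GFP, culture density cut under 30%, mutant RFP and density less affected; inactive = any of these conditions unmet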
FGF22 binding: binders of human FGF22 protein, primary screen, FGF22 synaptogenesis inhibitor project, biophysical, thermal shift, single point. Fibroblast growth factor 22 (Homo sapiens), Q9HCT0. recombinant FGF22 thermal shift, SYPRO orange fluorescence; percent of sucrose octasulfate shift, DMSO zero. activity (Tm shift, normalised), % at 9.99 µM. 340,000 compounds, 1.5% hits. AID 651658, 2012;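 active = mean Tm shift, scaled 0 neutral to 100 positive control, at about 1.3% or above, every replicate too, limit read from the data; inconclusive = no clear call, values can overlap the other calls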
Target sequence (Q9HCT0 whole entry, looked up): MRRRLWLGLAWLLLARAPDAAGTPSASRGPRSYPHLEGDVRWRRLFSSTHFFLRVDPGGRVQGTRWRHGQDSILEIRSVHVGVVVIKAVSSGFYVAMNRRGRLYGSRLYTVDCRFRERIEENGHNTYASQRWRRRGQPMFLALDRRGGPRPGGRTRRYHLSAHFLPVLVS
ADAM10 inh: human ADAM10 inhibitors, primary screen, biochemical, QFRET, HTS | Disintegrin and metalloproteinase domain-containing protein 10 (Homo sapiens), O14672 | recombinant ADAM10, EDANS/DABCYL FRET peptide cleavage, 3 h | inhibition, % at 7 µM | 370,000 compounds, 0.62% hits;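 active = inhibition above a per-campaign cutoff equal to the mean of compounds falling between control-based bounds plus 3 SD, cut at about 20% in these data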;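 note: 0% = DMSO wells while the 100% control is not disclosed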
AID977621: growth inhibition of wild-type GFP E. coli, dose response, H69 mutant RFP, cherry-pick. shares compounds with Ecoli rRNA inh. activity change, negative = inhibition at 50 µM. E. coli wild-type GFP strain growth, fluorescence, 24 h. 1,900 tested, under 10 active;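 active = Wild-type ribosome reporter drop at least double the humanized mutant ribosome reporter drop, growth loss under a set limit; inconclusive = no clear call, values can overlap the other calls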;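 note: wild-type GFP and H69 mutant RFP strains grown together 50/50 in each well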
AID977628: E. coli growth inhibition, wild-type GFP versus h24 humanized RFP strain, dose response, h24 mutant RFP vs wild-type GFP, cherry-pick. shares compounds with Ecoli rRNA inh. E. coli WT GFP strain growth, fluorescence, 24 h. activity change, negative = inhibition at 50 µM. 1,900 tested, under 10 active. AID 977628, 2014;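 active = compound lowering the normal-ribosome reporter at least twice as much as the humanized-ribosome reporter, growth loss under a set limit; inconclusive = no clear call, values can overlap the other calls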;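 note: wild-type GFP and h24 humanized RFP strains co-cultured 1 to 1 per well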
Active calls of the source: *; i = inactive; u = inconclusive; x = no result given. Compounds with a hit are over-represented: about 3.8% of the library has one in this group of screens.

SMILES	ADAM17 inh	KLK7 zymogen act	Ecoli rRNA inh	FGF22 binding	ADAM10 inh	AID977621	AID977628
O=C1c2ccccc2C(c2nnnn2C2CCCCC2)N1CCc1ccc(O)cc1 (centres undefined)	-5	1	-18*	0	-7	7.9	-5.5
Cc1cc(Br)cn2c(Cc3cccc(Cl)c3)c(-c3ccco3)nc12	-5	0	-21*	0	-8	4.2	-3.1
C[C@H]1CN([C@@H](C)CO)C(=O)c2cc(-c3cccc(F)c3)cnc2O[C@H]1CN(C)Cc1cccnc1	x	x	3	x	x	x	x
CCn1nc(C)c(Br)c1-c1nc(CS(=O)(=O)c2ccsc2)no1	-2	0	-34*	0	-6	-11	u
O=S(=O)(Cc1ccccc1)N1CCCCN2[C@@H](CO)[C@H](c3ccc(C#Cc4ccccc4)cc3)[C@@H]2C1	x	x	-47*	1	x	x	u
O=C(Nc1c(S(=O)(=O)c2ccc(Cl)cc2)csc1Br)c1ccccc1Cl	3	0	-26*	0	4	-0.53	u
CCC1=Nc2cc(C(=O)NCc3ccco3)ccc2Sc2ccc(Cl)cc21	0	1	x	x	-2	x	x
N#C/C(=C\c1ccc[nH]1)C(=O)Nc1ccccc1F	0	0	-10	1	-12	x	x
Nc1c(Cl)cc(C2=NCCn3nc4ccccc4c32)cc1Cl	-6	0	-20*	0	4	-11	x
CC1(C)CC(=O)C2=C(C1)NC1=C(C(=O)c3ccccc31)C2c1ccccc1 (centres undefined)	1	0	-11	0	10	x	x
Cc1cc(=O)oc2cc(OC(C)C(=O)NCC3CCC(C(=O)O)CC3)ccc12 (centres undefined)	-38	0	x	0	-153	x	x
OC(CNCC#Cc1ccccc1)c1ccccc1 (centres undefined)	-3	0	6	0	2	x	x
O=C(C[C@@H]1C=C[C@H](NC(=O)Nc2ccc3c(c2)OCO3)[C@@H](CO)O1)NCc1ccc(F)cc1	x	x	0	0	x	x	x
O=S(=O)(NOCc1ccc(Cl)cc1)c1ccc(Cl)cc1	3	0	-39*	0	9	6.8	-2.7
Cc1sc(NC(=O)CN2CCOCC2)nc1-c1ccc2c(c1)CCN2S(=O)(=O)c1ccccc1	2	-1	-21*	0	3	-21	x
CCCCc1cc2c(cc1NC(=O)CN1CCCCC1)OCCO2	2	0	-18*	0	0	x	-10
C[C@@H]1CN([C@H](C)CO)C(=O)c2cc(NC(=O)Nc3ccccc3)ccc2O[C@@H](C)CCCCO[C@H]1CN(C)C(=O)NC1CCCCC1	x	x	2	x	x	x	x
Cc1cc(OCC(=O)N(Cc2ccco2)C2CCS(=O)(=O)C2)ccc1Cl (centres undefined)	0	0	-19*	0	-3	u	x
COc1ccc(/C=C/C(=O)c2ccoc2)cc1	-57	3	-9	x	-164	x	x
CCc1ccc(S(=O)(=O)Nc2ccc(-c3nc4cccnc4s3)cc2)s1	i	-33	-6	0	i	x	x
CC(C)Oc1cccc(C(=O)C2CCCN(Cc3ccc4nonc4c3)C2)c1 (centres undefined)	0	0	-29*	0	3	u	x
CCCN1C[C@@H](C)[C@H](OC)CN(C)C(=O)c2cc(NC(=O)c3cccc(F)c3)ccc2OC[C@H]1C	x	x	-4	0	x	x	x
O=C(Nc1ccc(C(=O)c2ccccc2)cc1)c1ccccc1	3	0	-22*	0	7	-3.3	x
CC(C)NC(=O)N(C)C[C@@H]1Oc2ncc(C#CC3CC3)cc2C(=O)N([C@H](C)CO)C[C@@H]1C	x	x	-4	1	x	x	x
C=CCN(CC=C)CC(O)Cn1c2ccccc2c2ccccc21 (centres undefined)	-5	0	-21*	0	-7	-9.5	u
SMILES	ADAM17 inh	KLK7 zymogen act	Ecoli rRNA inh	FGF22 binding	ADAM10 inh	AID977621	AID977628
COc1cccc(-c2nnc(SCC(=O)Nc3ccc(OCc4ccccc4)cc3)n2Cc2ccco2)c1	1	0	x	x	8	x	x
Cc1nn(CCc2nn[nH]n2)c2nc(-c3ccc(Br)cc3)cc(C(F)(F)F)c12	-24	-2	-45	0	-77	x	x
O=C(Nc1cccc(-c2cn3cccnc3n2)c1)c1ccco1	x	x	-11	0	x	x	x
C[C@H]1CN([C@@H](C)CO)C(=O)c2cc(NC(=O)CCCCCC(=O)Nc3ccccc3N)ccc2O[C@H]1CN(C)C(=O)NC1CCCCC1	x	x	5	x	x	x	x
CC(C)NC(=O)N(C)C[C@H]1Oc2ccc(NS(=O)(=O)c3ccc(F)cc3)cc2C(=O)N([C@H](C)CO)C[C@H]1C	x	x	2	0	x	x	x
COc1ccc(-c2nc(NC(C)=O)sc2-c2ccccc2)cc1	-2	0	-18*	0	8	-3.8	x
COc1cccc(S(=O)(=O)N[C@H]2CC[C@H](CCNC(=O)Cc3ccncc3)O[C@@H]2CO)c1	x	x	0	0	x	x	x
COc1cccc(CN(C)Cc2nc(Cc3ccccc3Cl)no2)c1	-2	0	-26*	0	-2	-17	u
Cc1cc(NC(=O)CN2CCN(c3cccc(Cl)c3)CC2)no1	-5	-1	-15*	0	-2	x	u
NS(=O)(=O)c1ccc(CCNC(=O)CCCCCNc2nc(=S)[nH]c3ccccc23)cc1	3	1	-22*	0	-2	-10	-11
O=C(Nc1ccncc1)c1ccc(S(=O)(=O)Nc2ccccc2)cc1	0	0	-23*	0	8	-19	u
CCCCc1n(CC(=O)c2ccc(Cl)cc2)c2ccccc2[n+]1C	-2	0	-19*	0	-6	x	-1.4
O=C(O)C1CCCN1C(=O)C12CC3CC(CC(C3)C1)C2 (centres undefined)	-2	0	9	0	2	x	x
COc1cccc(C#Cc2ccc3c(c2)[C@H]2[C@H](CCN2C(=O)c2ccc4c(c2)OCO4)[C@H](CO)N3)c1	x	x	x	0	x	x	x
Cc1ccc(S(=O)(=O)N(C)C[C@@H]2Oc3ncc(-c4ccncc4)cc3C(=O)N([C@H](C)CO)C[C@@H]2C)cc1	x	x	3	0	x	x	x
CCc1nnc(NC(=O)c2cc(OC)c(OC)cc2[N+](=O)[O-])s1	-5	0	-1	0	2	x	x
Cc1nn2c(NCc3ccccn3)cc(C(C)C)nc2c1-c1ccccc1	-9	1	-21*	0	-16	x	-14
